Rows were chosen to be rich in hits. Some 1.7% of all compounds tested hit in one or more screens of this group.
pAkt inh – blocks phosphorylation of Akt | Neuro2A IGF-stimulated pAkt S473 HTRF, 20 min; active compounds read low | activity change, % for hits at 50 µM | hit rate 0.32% among 360,000 | AID 651550; in the data active = activity change below about -80%; inconclusive = mostly about -51% to -80%
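Single-point screen (50 µM final compound) in Neuro2A cells stimulated 20 min with 6 nM IGF at 37 deg C. After lysis, Ser473-phosphorylated Akt read by HTRF (ex 330 nm, em 615/665 nm) as the 665/615 ratio.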
RXFP1 antag – antagonists of human relaxin receptor RXFP1; Q9HBX9; HEK293-RXFP1, relaxin-stimulated cAMP HTRF, 30 min; active compounds read low; activity change, negative = inhibition, % at 57.5 µM; hit rate 0.59% among 350,000; AID 1259400;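 active = activity change of -60% or lower, but not beyond a set lower limit; inconclusive = change between -60% and -40%, or beyond the set limit; inactive = change above -40%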
KCNH2 WT inh – KCNH2 (human, wildtype) channel inhibition | U2OS, BacMam KCNH2, thallium flux FluxOr; active compounds read low | Q12809 | activity change, % at 1.84 µM | hit rate 0.37% among 340,000;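 active = maximum activity change below -70%; inconclusive = maximum activity change between -70% and -50%; inactive = maximum activity change above -50%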
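U2OS cells transduced with wild-type KCNH2 virus are loaded with FluxOr dye for 45 min, and thallium flux is measured in kinetic reads before and after stimulation buffer. Rate constants are normalized to DMSO controls.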
KCNH2 3.1 block – inhibitors of human KCNH2 3.1 potassium channel isoform; U2OS KCNH2 3.1, thallium flux FluxOr; active compounds read low; activity change, % (tested at about 1.8 µM); hit rate 0.95% among 340,000;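 active = maximum activity change below -70%; inconclusive = maximum activity change from -70% to -50%; inactive = maximum activity change above -50%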;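 also: thallium influx rate constant from kinetic fluorescence after stimulation buffer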
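Thallium flux read-out: FluxOr dye with Red40 quencher in HBSS/HEPES, 45 min at RT. Rate constants from kinetic reads were normalized to positive and negative DMSO controls. Cells: U2OS virally expressing the 3.1 isoform.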
RXFP1 agonist – agonists of human relaxin receptor RXFP1; Q9HBX9; HEK293T-RXFP1 cAMP TR-FRET, 30 min; response scale: percent of porcine relaxin response, buffer zero; Potency, µM (titrated, usually from 57.5 µM), usual class: activators; hit rate 0.3% among 370,000; active = well fitted activation curve with a large enough effect; inconclusive = small, poorly fitted or top-dose-only effect; also: nearly all actives have a fitted effect of over 60% in size
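cAMP rise read by TR-FRET after 30 min, 37C compound exposure (up to 58 uM) in RXFP1-transfected HEK293 cells with Ro 20174 present. EC50 from Hill-equation fits, with 29 nM porcine relaxin as 100% and buffer as basal.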
Numbers stand for hits; i = inactive; ? = inconclusive; nt = no result shown; ! = not confirmed by another sample.

SMILES	pAkt inh	RXFP1 antag	KCNH2 WT inh	KCNH2 3.1 block	RXFP1 agonist
CS(=O)(=O)c1cccc(-c2nnc(NC(=O)c3ccc(S(=O)(=O)N4CCCC4)cc3)o2)c1	i	i	i	i	i
CC1(C)CC(=O)C=C(c2cccc(OC(=O)c3ccc(-c4ccccc4)cc3)c2)C1=O	i	i	-142	-156	nt
COc1cccc(/C=c2\s/c(=C\C(=O)C(C)(C)C)[nH]c2=O)c1	i	-90.6	i	i	i
O=C(CCN1C(=O)c2ccccc2C1=O)N1CCCCCC1	i	i	i	i	i
O=C(COC(=O)C1CCC(=O)N1)Nc1ccc(Cl)cc1Cl (stereo not drawn)	i	i	i	i	i
COc1ccc(C(CCNC(C)c2ccccc2)c2ccc(F)cc2)cc1 (stereo not drawn)	i	-65.7	-75.7	i	i
Cc1nc2ccccc2c2oc(C(=O)NCC3COc4ccccc4O3)cc12 (stereo not drawn)	i	-84	i	i	i
O=C(Nc1cccc(C(F)(F)F)c1)c1cc2c(=O)c3ccccc3oc2nc1C(F)(F)F	i	i	i	i	i
Cc1ccc(S(=O)(=O)NC2=NCN(CCOC(=O)c3ccccc3)CN2)cc1	i	i	i	i	i
CCC1Sc2ccc(S(=O)(=O)N3CCN(c4ccccc4)CC3)cc2NC1=O (stereo not drawn)	i	-67	i	i	i
COc1ccc(CC(=O)N/N=C/c2cccnc2)cc1OC	i	i	i	i	32µM
Cn1c(=O)c2c(nc(Br)n2Cc2ccccc2Cl)n(C)c1=O	i	i	i	-88.3	i
Cn1c(=O)oc2cc(S(=O)(=O)NCc3ccc(Cl)cc3)ccc21	i	i	i	i	i
Cc1cc(NC(=O)CCC(=O)N(C(C(=O)NC(C)(C)C)c2ccccc2Cl)C(C)(C)C)no1 (stereo not drawn)	i	i	i	-164.6	i
Cc1ccc(NC(=O)CSc2nc3ccccc3c(=O)n2CCCN2CCCCC2)cc1Cl	i	i	i	-74	i
COc1ccc(NC(=O)NCCCN2CCC(Cc3ccccc3)CC2)cc1	i	i	i	-104	i
CCCCC(=O)Nc1ccc2c(c1)oc1ccccc12	i	i	i	i	i
COc1ccccc1OCC(=O)NNC(=O)C1CCN(c2ncnc3sc(C)c(C)c23)CC1	i	i	i	i	i
COc1ccccc1C(=O)Nc1ccnn1C1CCN(C/C=C/c2ccc(F)cc2)CC1	i	i	-123	-104	i
CC(=O)Nc1ccc(Br)c2ccccc12	i	i	i	nt	28.2µM
CCN(CC)C(=O)C1CCN(S(=O)(=O)c2ccc3c(c2)CCCN3C(=O)C2CCC2)CC1	i	-79	i	i	i
Cc1cc(C)c(CN2CCN(Cc3ccc(C)o3)C(CCO)C2)c(-n2cccn2)c1 (stereo not drawn)	i	i	i	-72.4	i
COc1ccc(S(=O)(=O)N2CCOCC2)cc1NC(=O)CSc1ccccc1	i	i	i	i	i
C=CCn1c(Cc2csc(N)n2)nnc1SCC(=O)OCC	i	i	i	-95.3	i
COc1ccc(NC(=O)CSc2nnnn2C2CCCC2)cc1	i	i	nt	i	i
SMILES	pAkt inh	RXFP1 antag	KCNH2 WT inh	KCNH2 3.1 block	RXFP1 agonist
Cc1noc(C)c1COc1ccccc1C(=O)NNC(=O)c1ccccc1	i	i	i	i	i
CCOC(=O)c1cnc2ccc(C)cc2c1Nc1ccc(N2CCOCC2)cc1	i	-101	i	nt	i
CC(C)N(CCCNC(=O)Cn1ncc2c([nH]c3ccccc32)c1=O)Cc1ccccc1	i	-75!	i	i	i
COc1ccc([C@H]2[C@H](C(=O)C(C)(C)C)N3N=Cc4ccccc4C3[C@]23N=C(c2ccccc2)OC3=O)cc1 (stereo partly drawn)	i	i	i	i	i
CCCNC(=O)c1nnsc1S(=O)(=O)c1ccc(Cl)cc1	i	-63	i	?	i
Cc1cccc(OCc2nnc(N)s2)c1C	-120.4%	i	i	i	i
CCN(CC)C(=O)CSc1nnc(-c2ccco2)n1N	i	i	i	i	i
CSc1cccc(CN2CCCC(CO)(Cc3cccc(Cl)c3)C2)c1 (stereo not drawn)	i	i	i	i	i
O=C(NC(=S)Nc1cccnc1Cl)c1ccc(Cl)cc1	i	i	i	i	i
CCOc1cc(/C=C(\C#N)C(=O)Nc2cccc(C(=O)O)c2)ccc1OCc1ccccc1Cl	i	i	i	i	i
CC(C)Oc1ccc(S(=O)(=O)N2CCOCC2)cc1NC(=O)CCCSc1ccccc1	i	i	i	-72	i
O=C(/C=C/c1cc([N+](=O)[O-])ccc1OC(F)F)Nc1cccc(OC(F)F)c1	i	i	-158	i	i
COc1ccc(CC(=O)NCCc2sc(-c3cccc(F)c3)nc2C)cc1	nt	i	nt	nt	i
CC(C)c1nnc(NC(=O)c2nc(S(=O)(=O)Cc3ccccc3)ncc2Cl)s1	i	-71.9!	i	i	i
COCCN(Cc1cc2ccc(C)cc2[nH]c1=O)S(=O)(=O)c1ccccc1	i	i	-218	i	i
C=C1CCN([C@@H](Cc2ccccc2)C(=O)NCc2ccc(Cl)cc2)S(=O)(=O)c2ccccc21	i	nt	i	-70.4	nt
c1ccc(C2=NCCCN2)cc1	i	i	i	i	i
COc1ccc(NC(=O)Nc2cccc3ccccc23)c(OC)c1	i	i	i	i	i
Cc1cccc(C(=O)Nc2ccc3nc(SCC(=O)N4CCCC4)sc3c2)c1	nt	-66	nt	nt	i
COc1cc2oc3ccccc3c2cc1N(CC(=O)N(C)C)S(=O)(=O)c1ccc(C)cc1	i	i	i	nt	i
CC/C(=N/O)C(=O)c1ccc(Br)cc1	i	-88	i	i	i
Cc1cc(F)ccc1S(=O)(=O)Nc1c(C)n(C)n(-c2ccccc2)c1=O	i	nt	i	-73.9	i
CCOc1cc(/C=N\NC(=O)OC)ccc1OC(=O)c1ccco1	i	-64	i	i	i
C=CCn1c(C)c(C(C)=O)c(N2CCN(c3ccccc3)CC2)nc1=S	-105%	i	i	i	i
CCC(=O)Nc1cccc(NC(=O)CSc2nnc(C(C)C)n2CC)c1	i	i	i	i	i
COc1ccc(C(CCNCc2ccccc2)c2ccc(F)cc2)cc1 (stereo not drawn)	i	i	i	-75.4	i
COc1cc(OC)cc(C2=NC3(CCC(C)CC3)NC2=S)c1 (stereo not drawn)	i	-108	i	i	i
C[C@H](CO)N1C[C@H](C)[C@@H](CN(C)S(C)(=O)=O)Oc2ccc(N(C)C)cc2C1=O	i	nt	i	i	nt
CSc1sc(C)cc1C=O	i	i	i	i	i

High-throughput results: PubChem BioAssay, National Center for Advancing Translational Sciences (NCATS)
